# Measured values from PMC7862700, “An all-to-all approach to the identification of sequence-specific readers for epigenetic DNA modifications on cytosine”.
# What was measured:
# Test in all cases: DAPPL (digital affinity profiling via proximity ligation, sequencing); 10 mM Tris-HCl pH 7.5, 50 mM NaCl, 1 mM DTT, 4% glycerol, room temperature, 30 min; GST-TFs on glutathione beads, 16-mer random dsDNA library, 0.1% formaldehyde crosslink after washing; high values mean tight binding
# Details in all cases: protein: recombinant; tags: N-terminal GST; dsDNA, one strand shown
# FLI1 = molecular target: T1, FLI1 (Homo sapiens, UniProt Q01543 1-452)
# T1 sequence: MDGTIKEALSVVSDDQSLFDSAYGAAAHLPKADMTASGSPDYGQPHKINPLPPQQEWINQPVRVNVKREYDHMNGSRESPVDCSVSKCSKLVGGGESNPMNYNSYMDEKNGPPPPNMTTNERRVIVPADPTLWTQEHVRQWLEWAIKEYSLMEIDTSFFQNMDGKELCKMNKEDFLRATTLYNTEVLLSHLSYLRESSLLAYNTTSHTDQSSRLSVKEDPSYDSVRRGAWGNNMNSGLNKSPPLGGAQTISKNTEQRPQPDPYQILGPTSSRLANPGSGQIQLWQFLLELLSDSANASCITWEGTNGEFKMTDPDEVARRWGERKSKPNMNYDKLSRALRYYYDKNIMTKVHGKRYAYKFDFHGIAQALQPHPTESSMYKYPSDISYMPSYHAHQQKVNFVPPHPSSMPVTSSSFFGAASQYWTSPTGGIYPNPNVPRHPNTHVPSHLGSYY
# How it was run: (§1)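 Each value of binding signal is a hexamer's read frequency for a factor divided by the same hexamer's frequency in the tag-only sample. Barcoded, bead-captured GST fusions of human transcription factors made in yeast were pooled with that sample and incubated with 200 nmole of a random double-stranded 16-mer DNA library in Tris/NaCl/DTT/glycerol buffer at room temperature for 30 min. Washing, 0.1% formaldehyde crosslinking, proximity ligation, PCR and Illumina NextSeq500 sequencing followed.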
# ELK1 = molecular target: T2, ELK1 (Homo sapiens, UniProt P19419 1-428)
# T2 sequence: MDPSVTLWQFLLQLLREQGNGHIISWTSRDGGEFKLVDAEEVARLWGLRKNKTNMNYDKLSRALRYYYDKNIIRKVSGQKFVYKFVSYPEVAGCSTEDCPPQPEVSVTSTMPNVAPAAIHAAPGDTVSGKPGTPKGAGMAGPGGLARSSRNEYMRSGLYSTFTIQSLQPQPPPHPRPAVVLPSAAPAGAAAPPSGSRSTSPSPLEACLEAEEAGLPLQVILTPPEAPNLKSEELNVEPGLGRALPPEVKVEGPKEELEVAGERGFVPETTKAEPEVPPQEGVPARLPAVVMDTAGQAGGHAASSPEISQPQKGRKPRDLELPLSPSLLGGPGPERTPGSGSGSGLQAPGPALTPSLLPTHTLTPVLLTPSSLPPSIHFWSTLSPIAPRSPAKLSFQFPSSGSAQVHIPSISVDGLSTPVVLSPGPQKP
# How it was run: as §1
# GABPA = molecular target: T3, GABPA (Homo sapiens, UniProt Q06546 1-454)
# T3 sequence: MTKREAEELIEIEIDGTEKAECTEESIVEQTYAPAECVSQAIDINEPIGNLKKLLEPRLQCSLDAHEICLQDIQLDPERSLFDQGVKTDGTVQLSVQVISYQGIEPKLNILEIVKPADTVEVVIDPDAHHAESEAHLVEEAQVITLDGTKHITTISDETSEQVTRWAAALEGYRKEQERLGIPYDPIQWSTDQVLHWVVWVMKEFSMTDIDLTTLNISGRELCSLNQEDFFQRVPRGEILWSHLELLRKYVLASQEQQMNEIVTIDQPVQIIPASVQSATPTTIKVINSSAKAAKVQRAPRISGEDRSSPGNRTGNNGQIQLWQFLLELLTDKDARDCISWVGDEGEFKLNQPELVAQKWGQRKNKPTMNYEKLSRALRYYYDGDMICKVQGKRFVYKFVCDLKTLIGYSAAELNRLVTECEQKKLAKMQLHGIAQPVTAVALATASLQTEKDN
# How it was run: as §1
# ERG = molecular target: T4, ERG (Homo sapiens, UniProt P11308 1-479)
# T4 sequence: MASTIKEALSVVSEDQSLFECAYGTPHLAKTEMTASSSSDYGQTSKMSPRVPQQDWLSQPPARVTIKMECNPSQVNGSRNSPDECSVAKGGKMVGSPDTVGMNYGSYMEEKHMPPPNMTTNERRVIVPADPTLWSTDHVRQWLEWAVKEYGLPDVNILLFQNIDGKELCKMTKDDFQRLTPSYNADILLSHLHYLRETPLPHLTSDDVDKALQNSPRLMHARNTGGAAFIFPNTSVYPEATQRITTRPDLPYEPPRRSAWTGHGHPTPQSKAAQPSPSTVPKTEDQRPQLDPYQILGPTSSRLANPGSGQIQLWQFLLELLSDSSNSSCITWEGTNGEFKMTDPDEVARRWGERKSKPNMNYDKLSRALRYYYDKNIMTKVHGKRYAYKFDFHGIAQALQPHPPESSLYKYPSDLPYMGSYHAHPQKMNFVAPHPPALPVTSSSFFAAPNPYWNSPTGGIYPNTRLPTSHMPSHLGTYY
# How it was run: as §1
# ELF1 = ELF1 (Homo sapiens, UniProt P32519 1-619)
# How it was run: as §1
# EHF = molecular target: T5, EHF (Homo sapiens, UniProt Q9NZC4 1-300)
# T5 sequence: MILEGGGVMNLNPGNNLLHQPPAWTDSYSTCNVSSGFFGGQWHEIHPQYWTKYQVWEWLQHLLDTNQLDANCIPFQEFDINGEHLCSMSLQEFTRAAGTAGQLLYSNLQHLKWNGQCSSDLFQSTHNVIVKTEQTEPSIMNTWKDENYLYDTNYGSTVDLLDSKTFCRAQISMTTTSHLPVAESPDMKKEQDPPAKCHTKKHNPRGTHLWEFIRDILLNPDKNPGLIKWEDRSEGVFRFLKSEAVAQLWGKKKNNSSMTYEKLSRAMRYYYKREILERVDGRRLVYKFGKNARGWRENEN
# How it was run: as §1
# SPI1 = SPI1 (Homo sapiens, UniProt P17947 1-270)
# How it was run: as §1
# SPIB = SPIB (Homo sapiens, UniProt Q01892 1-262)
# How it was run: as §1
# ELK3 = molecular target: T6, ELK3 (Homo sapiens, UniProt P41970 1-407)
# T6 sequence: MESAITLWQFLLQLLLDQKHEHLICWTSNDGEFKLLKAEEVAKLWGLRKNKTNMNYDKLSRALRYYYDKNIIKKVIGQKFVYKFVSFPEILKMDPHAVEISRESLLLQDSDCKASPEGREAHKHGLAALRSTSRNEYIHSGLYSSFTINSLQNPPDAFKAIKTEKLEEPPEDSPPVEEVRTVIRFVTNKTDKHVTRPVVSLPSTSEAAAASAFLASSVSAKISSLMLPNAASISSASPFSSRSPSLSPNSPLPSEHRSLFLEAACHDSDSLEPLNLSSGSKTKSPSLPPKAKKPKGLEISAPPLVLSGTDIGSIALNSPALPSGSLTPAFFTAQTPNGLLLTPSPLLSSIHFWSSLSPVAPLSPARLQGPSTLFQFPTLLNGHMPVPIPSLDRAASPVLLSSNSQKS
# How it was run: as §1
# FEV = molecular target: T7, FEV (Homo sapiens, UniProt Q99581 1-238)
# T7 sequence: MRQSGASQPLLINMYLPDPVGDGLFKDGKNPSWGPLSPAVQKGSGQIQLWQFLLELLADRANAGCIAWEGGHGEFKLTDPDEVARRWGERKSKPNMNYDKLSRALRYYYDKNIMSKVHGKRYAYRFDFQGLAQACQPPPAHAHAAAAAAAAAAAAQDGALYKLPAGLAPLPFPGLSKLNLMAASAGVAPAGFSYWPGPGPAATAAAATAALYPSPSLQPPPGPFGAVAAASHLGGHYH
# How it was run: as §1
# ETV5 = ETV5 (Homo sapiens, UniProt P41161 1-510)
# How it was run: as §1
# SPIC = molecular target: T8, SPIC (Homo sapiens, UniProt Q8N5J4 1-248)
# T8 sequence: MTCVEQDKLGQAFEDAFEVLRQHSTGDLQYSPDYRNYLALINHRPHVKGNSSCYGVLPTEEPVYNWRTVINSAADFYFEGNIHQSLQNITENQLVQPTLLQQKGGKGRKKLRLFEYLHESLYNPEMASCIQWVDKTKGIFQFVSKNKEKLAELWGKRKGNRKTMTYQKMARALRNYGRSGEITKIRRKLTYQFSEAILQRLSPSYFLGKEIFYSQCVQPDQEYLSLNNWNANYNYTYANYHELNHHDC
# How it was run: as §1
# ELF4 = ELF4 (Homo sapiens, UniProt Q99607 1-663)
# How it was run: as §1
# ELK4 = molecular target: T9, ELK4 (Homo sapiens, UniProt P28324-2 1-405)
# T9 sequence: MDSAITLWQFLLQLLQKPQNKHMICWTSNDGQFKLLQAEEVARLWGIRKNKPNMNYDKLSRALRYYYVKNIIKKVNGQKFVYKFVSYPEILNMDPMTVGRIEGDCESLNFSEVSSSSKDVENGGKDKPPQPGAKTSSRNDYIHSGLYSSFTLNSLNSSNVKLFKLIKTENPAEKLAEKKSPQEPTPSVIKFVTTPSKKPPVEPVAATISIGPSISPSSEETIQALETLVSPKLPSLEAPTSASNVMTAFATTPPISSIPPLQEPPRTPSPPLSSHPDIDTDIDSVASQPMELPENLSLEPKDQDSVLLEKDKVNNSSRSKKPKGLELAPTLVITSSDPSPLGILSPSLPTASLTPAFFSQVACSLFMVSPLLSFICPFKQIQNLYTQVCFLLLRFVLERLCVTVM
# How it was run: as §1
# ETV2 = molecular target: T10, ETV2 (Homo sapiens, UniProt O00321 1-342)
# T10 sequence: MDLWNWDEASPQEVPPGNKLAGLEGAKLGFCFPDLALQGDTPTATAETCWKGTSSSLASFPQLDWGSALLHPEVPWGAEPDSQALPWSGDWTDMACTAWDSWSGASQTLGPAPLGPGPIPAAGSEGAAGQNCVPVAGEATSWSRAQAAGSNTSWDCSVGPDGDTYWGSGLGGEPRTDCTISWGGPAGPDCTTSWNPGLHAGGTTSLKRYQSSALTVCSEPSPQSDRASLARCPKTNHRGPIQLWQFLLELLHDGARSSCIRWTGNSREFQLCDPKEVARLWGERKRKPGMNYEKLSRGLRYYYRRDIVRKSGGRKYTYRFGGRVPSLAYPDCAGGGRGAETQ
# How it was run: as §1
# ETV1 = ETV1 (Homo sapiens, UniProt P50549 1-477)
# How it was run: as §1
# ELF3 = molecular target: T11, ELF3 (Homo sapiens, UniProt P78545 1-371)
# T11 sequence: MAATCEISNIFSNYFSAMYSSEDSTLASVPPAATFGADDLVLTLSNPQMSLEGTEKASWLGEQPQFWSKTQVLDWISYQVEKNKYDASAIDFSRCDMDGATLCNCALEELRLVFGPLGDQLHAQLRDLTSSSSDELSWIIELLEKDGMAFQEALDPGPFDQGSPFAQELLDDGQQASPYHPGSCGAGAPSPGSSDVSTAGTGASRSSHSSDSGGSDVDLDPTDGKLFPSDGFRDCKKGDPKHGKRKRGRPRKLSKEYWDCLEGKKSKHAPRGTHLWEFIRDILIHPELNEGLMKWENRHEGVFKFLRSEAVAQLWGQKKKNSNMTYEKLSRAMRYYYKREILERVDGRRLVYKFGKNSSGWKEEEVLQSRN
# How it was run: as §1
# CRX = CRX (Homo sapiens, UniProt O43186 1-299)
# How it was run: as §1
# ELF4, sequence (Q99607 whole entry): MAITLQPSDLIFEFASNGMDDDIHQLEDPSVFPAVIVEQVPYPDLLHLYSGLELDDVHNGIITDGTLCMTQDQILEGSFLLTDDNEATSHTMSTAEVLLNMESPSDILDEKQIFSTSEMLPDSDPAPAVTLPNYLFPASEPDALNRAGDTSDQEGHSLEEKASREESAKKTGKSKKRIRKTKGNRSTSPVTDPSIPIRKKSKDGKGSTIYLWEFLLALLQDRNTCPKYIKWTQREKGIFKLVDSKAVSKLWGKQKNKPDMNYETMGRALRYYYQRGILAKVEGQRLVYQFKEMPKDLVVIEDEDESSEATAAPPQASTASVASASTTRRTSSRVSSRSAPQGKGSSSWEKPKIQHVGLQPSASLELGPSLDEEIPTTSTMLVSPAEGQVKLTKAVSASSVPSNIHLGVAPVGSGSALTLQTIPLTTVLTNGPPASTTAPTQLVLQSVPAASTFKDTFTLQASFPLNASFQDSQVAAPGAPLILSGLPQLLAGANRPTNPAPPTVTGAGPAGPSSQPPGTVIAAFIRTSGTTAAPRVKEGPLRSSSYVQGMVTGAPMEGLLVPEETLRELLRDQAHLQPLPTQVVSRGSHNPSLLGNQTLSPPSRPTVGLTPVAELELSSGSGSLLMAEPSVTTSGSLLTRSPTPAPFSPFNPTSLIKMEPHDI
# ETV5, sequence (P41161 whole entry): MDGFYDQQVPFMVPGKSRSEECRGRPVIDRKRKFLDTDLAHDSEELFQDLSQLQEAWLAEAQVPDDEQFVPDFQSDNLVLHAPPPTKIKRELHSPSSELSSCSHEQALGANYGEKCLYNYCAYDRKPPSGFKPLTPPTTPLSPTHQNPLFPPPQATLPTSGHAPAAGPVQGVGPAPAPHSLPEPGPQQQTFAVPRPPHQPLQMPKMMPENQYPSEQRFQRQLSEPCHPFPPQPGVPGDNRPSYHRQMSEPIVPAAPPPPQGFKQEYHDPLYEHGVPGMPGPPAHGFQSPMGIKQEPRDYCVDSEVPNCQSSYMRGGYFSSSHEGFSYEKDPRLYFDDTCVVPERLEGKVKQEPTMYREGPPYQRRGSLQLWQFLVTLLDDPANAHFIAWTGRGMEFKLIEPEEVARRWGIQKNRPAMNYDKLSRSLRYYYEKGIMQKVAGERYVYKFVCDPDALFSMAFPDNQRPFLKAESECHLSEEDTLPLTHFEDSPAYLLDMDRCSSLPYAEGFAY
# ETV1, sequence (P50549 whole entry): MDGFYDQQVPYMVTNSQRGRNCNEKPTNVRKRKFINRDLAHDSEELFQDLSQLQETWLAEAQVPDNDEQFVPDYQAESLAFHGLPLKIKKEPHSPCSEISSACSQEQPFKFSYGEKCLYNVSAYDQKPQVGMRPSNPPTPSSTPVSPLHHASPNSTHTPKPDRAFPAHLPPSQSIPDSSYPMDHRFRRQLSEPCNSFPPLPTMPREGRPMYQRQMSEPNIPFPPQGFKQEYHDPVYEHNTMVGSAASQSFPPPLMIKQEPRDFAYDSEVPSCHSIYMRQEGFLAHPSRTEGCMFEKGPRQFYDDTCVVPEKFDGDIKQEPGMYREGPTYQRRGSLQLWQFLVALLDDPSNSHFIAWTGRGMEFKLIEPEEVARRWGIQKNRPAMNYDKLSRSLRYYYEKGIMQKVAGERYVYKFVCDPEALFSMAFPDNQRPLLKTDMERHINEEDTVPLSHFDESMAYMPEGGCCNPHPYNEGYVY
# SPIB, sequence (Q01892 whole entry): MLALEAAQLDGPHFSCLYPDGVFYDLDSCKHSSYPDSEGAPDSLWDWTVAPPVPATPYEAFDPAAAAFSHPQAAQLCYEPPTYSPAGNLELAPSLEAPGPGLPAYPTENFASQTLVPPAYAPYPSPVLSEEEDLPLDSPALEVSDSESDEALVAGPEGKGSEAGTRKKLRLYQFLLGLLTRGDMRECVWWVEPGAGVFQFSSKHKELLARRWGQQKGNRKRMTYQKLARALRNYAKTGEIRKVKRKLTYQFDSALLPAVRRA
# ELF1, sequence (P32519 whole entry): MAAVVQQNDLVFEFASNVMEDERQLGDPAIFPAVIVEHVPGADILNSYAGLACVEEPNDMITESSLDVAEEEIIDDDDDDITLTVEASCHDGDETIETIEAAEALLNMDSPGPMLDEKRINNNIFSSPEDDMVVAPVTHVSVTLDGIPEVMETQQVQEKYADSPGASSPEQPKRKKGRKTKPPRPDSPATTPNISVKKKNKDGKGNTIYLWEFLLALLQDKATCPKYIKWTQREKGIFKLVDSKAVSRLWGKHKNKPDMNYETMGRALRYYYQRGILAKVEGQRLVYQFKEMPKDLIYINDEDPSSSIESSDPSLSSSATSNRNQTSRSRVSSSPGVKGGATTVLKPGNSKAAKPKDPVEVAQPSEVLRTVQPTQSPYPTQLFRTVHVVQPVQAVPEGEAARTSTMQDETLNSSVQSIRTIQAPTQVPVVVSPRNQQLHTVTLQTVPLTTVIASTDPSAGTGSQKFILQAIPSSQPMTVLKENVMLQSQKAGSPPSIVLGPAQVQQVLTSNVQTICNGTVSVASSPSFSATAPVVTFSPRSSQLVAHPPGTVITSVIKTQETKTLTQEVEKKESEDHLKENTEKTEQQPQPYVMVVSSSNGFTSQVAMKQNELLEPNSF
# CRX, sequence (O43186 whole entry): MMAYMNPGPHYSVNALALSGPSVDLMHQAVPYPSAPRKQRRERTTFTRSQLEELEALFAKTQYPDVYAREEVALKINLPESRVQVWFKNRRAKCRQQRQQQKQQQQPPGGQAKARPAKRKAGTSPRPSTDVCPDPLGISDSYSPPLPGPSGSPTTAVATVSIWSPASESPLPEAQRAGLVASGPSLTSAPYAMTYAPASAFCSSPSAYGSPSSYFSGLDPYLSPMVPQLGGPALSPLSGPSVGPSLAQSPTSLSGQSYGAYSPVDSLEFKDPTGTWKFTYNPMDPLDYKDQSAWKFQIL
Sequence,binding signal (FLI1),binding signal (ELK1),binding signal (GABPA),binding signal (ERG),binding signal (ELF1),binding signal (EHF),binding signal (SPI1),binding signal (SPIB),binding signal (ELK3),binding signal (FEV),binding signal (ETV5),binding signal (SPIC),binding signal (ELF4),binding signal (ELK4),binding signal (ETV2),binding signal (ETV1),binding signal (ELF3),binding signal (CRX)
CAACCA,"1.15 fold enrichment (6-mer frequency, TF over GST control)","1.15 fold enrichment (6-mer frequency, TF over GST control)","1.12 fold enrichment (6-mer frequency, TF over GST control)","1.03 fold enrichment (6-mer frequency, TF over GST control)","1.15 fold enrichment (6-mer frequency, TF over GST control)","1.13 fold enrichment (6-mer frequency, TF over GST control)","1.11 fold enrichment (6-mer frequency, TF over GST control)","1.06 fold enrichment (6-mer frequency, TF over GST control)","1.18 fold enrichment (6-mer frequency, TF over GST control)","1.12 fold enrichment (6-mer frequency, TF over GST control)","1.13 fold enrichment (6-mer frequency, TF over GST control)","1.02 fold enrichment (6-mer frequency, TF over GST control)","1.11 fold enrichment (6-mer frequency, TF over GST control)","1.07 fold enrichment (6-mer frequency, TF over GST control)","1.09 fold enrichment (6-mer frequency, TF over GST control)","1.09 fold enrichment (6-mer frequency, TF over GST control)",,
CCCCGC,"1.12 fold enrichment (6-mer frequency, TF over GST control)","1.19 fold enrichment (6-mer frequency, TF over GST control)","1.2 fold enrichment (6-mer frequency, TF over GST control)","1.19 fold enrichment (6-mer frequency, TF over GST control)","1.27 fold enrichment (6-mer frequency, TF over GST control)","1.26 fold enrichment (6-mer frequency, TF over GST control)","1.11 fold enrichment (6-mer frequency, TF over GST control)","1.19 fold enrichment (6-mer frequency, TF over GST control)","1.06 fold enrichment (6-mer frequency, TF over GST control)","1.14 fold enrichment (6-mer frequency, TF over GST control)","1.18 fold enrichment (6-mer frequency, TF over GST control)","1.34 fold enrichment (6-mer frequency, TF over GST control)","1.24 fold enrichment (6-mer frequency, TF over GST control)","1.36 fold enrichment (6-mer frequency, TF over GST control)",,"1.17 fold enrichment (6-mer frequency, TF over GST control)","1.29 fold enrichment (6-mer frequency, TF over GST control)","1.01 fold enrichment (6-mer frequency, TF over GST control)"
